Compound activity as filed in PubChem.
An excerpt weighted towards active compounds, which were near 12% of everything screened.
HP1b chromo inh: blocks HP1-beta chromodomain binding to methylated histone tails; AID 540317; P83916; Potency, µM (titrated, usually from 114 µM), actives largely listed as inhibitors; hit rate 0.56% among 390,000; AlphaScreen HP1-beta / biotin-H3K9me3 peptide binding; also: nearly all actives have a fitted effect of over 70% in size
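Compound inhibition of the preformed complex between 50 nM HP1-beta and 50 nM biotinylated H3K9me3 peptide was read by AlphaScreen. Buffer was PBS pH 7.4 with 0.01% Tween-20. Incubations ran 30 min at room temperature, with 10 ug/mL donor/acceptor beads.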
BAZ2B inh: BAZ2B (human) inhibition; Q9UIF8; Potency, µM (highest dose often 114 µM), actives largely listed as inhibitors; AlphaScreen BAZ2B-H3K14Ac peptide displacement; hit rate 4.4% among 360,000; also: nearly all actives have a fitted effect of over 60% in size
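AlphaScreen luminescence quantifies BAZ2B engagement of H3K14Ac peptide; the protein and biotinylated peptide are both at 50 nM final, buffer PBS pH 7.4 with 0.01% Tween-20, all steps at room temperature.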
Sfp PPTase inh: blocks B. subtilis Sfp PPTase activity; Q9F4F7; Biochemical Sfp PPTase activity, qHTS; AID 1490; Potency, µM, most hits filed as inhibitors; hit rate 3.5% among 310,000;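 also: the enzyme is Sfp with the accession as filed and its product quenches rhodamine fluorescence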
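Buffer: 50 mM Hepes-Na pH 7.6, 10 mM MgCl2, 0.01% Nonidet P-40, 0.01% BSA. Enzyme 15 nM, pre-exposed to compound 15 min; substrates then added and fluorescence change tracked over 30 min.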
L3MBTL1 block: L3MBTL1 (human) inhibition; Q9Y468; AlphaScreen L3MBTL1–H3K9me1 peptide binding; Potency, µM (top dose mostly 57.1 µM), hits mostly inhibitors; hit rate 0.66% among 230,000; also: nearly all actives have a fitted effect of over 60% in size
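L3MBTL1 (50 nM) pre-complexed 30 min with biotinylated H3(1-15)K9me1 peptide (75 nM), then compounds added for 30 min at room temperature; AlphaScreen streptavidin donor/nickel chelate acceptor beads (10 ug/mL final) read after 30 min dark incubation.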
JMJD2A Tudor inh: blocks the human JMJD2A Tudor domain; O75164; AlphaScreen JMJD2A-Tudor / H3K4me3 peptide binding; Potency, µM (series often up to 114 µM), usual class: inhibitors; hit rate 4.4% among 390,000; also: nearly all actives have a fitted effect of over 50% in size
Target sequence (O75164 whole entry, looked up, the tested form may be a part): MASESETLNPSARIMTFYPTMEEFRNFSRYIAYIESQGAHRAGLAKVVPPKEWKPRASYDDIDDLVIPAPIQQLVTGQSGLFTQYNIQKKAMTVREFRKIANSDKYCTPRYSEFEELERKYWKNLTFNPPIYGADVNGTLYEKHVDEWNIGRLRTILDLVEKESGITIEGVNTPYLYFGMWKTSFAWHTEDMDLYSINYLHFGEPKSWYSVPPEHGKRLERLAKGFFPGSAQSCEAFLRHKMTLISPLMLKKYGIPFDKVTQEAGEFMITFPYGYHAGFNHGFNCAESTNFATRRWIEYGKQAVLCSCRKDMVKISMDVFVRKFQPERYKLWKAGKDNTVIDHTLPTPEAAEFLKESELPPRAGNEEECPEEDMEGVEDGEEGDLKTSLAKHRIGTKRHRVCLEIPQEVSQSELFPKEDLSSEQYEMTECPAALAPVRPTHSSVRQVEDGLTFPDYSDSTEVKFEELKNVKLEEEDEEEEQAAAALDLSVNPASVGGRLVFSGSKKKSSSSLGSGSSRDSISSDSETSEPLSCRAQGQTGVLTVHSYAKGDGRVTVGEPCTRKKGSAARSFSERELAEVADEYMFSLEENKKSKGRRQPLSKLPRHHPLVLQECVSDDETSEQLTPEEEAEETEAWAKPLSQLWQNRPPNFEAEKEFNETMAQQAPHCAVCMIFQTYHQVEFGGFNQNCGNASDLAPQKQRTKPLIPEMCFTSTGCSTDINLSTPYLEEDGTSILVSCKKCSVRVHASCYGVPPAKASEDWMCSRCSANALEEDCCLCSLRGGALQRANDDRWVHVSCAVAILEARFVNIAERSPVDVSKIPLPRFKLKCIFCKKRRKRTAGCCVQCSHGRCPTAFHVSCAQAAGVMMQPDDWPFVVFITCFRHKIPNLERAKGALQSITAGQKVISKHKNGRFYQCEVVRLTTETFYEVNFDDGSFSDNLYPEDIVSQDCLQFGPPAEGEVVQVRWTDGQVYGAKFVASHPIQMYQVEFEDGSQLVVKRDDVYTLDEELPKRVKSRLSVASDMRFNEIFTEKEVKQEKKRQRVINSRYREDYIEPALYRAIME
G9a inh: G9a (human) methyltransferase inhibition. Q96KQ7. G9a H3K9 monomethylation, AlphaScreen, 2 h. Potency, µM (doses to about 102 µM), actives largely listed as inhibitors. hit rate 8.8% among 350,000; also: nearly all actives have a fitted effect of over 75% in size
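G9a (20 nM) preincubated 15 min RT with compounds, then 500 nM biotinylated H3K9 peptide and 20 uM SAM added; 2 h RT reaction. Monomethyl-H3K9 product detected by AlphaScreen with anti-H3K9me1 antibody, streptavidin donor and anti-rabbit IgG acceptor beads.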
A number is an active result; – = inactive; ? = inconclusive; · = not tested or not shown; [ ] = another dose, or the depositor's remark. Calls follow the shape of the dose curve; as a rule, active = well fitted curve in the direction sought with a large enough effect; inconclusive = small, poorly fitted or top-dose-only effect, or another doubt; inactive = no such curve, though single readings can be large; an effect the other way counts as inactive or inconclusive.

SMILES | HP1b chromo inh | BAZ2B inh | Sfp PPTase inh | L3MBTL1 block | JMJD2A Tudor inh | G9a inh
O=C(N/N=C/c1ccccn1)C1CC1 | – | ? | 79µM | · | 1.3µM | 3.5µM
Clc1cccc(CSc2nnc(C3CCNCC3)o2)c1 | – | – | · | · | – | –
Cc1cccc(CNc2ccnc(-c3ccccc3CN(C)C)n2)c1 | · | · | – | · | · | ·
c1ccc(-c2onc(-c3ccco3)c2-c2ccc3[nH]ccc3c2)cc1 | – | ? | – | ? | ? | 40µM
COc1cccc(C(=O)NCCS(=O)(=O)NCc2ccc3c(c2)OCO3)c1 | – | – | · | – | – | 40µM
CCOc1ccc(C(=O)CN2CCN(S(=O)(=O)c3ccc(Cl)cc3)CC2)cc1 | – | – | – | – | – | 35.5µM
Cc1cccc(-n2c(-c3ccoc3C)n[nH]c2=S)c1 | – | – | ? | – | 8.9µM | 6.3µM
CCN(Cc1ccccc1)C(=O)Cn1c(=O)n(-c2ccc(C)c(C)c2)c(=O)c2c(C)c(C)sc21 | – | – | · | · | – | –
COc1cccc(C(=O)Nc2nc3c(s2)CCCC3)c1 | – | ? | · | · | ? | 10µM
COC(=O)[C@H](COC(C)(C)C)NC(=O)O[C@@H]1Cc2cc(Br)ccc2O[C@H]1c1cccc(OC)c1 | · | · | – | · | · | ·
CC1(C)CC(=O)C(Sc2ccccc2)=C(O)C1 | – | – | – | – | – | 45µM
Cc1cc(NC(=O)C2CCN(S(=O)(=O)c3ccc4[nH]c(=O)oc4c3)CC2)ccc1Br | – | – | · | · | – | –
CC(C)(C)c1ccc(OCC(=O)NN2Cc3ccccc3C2=N)cc1 | – | – | – | – | – | 50.1µM
CC(=O)CC(=O)Nc1ccc(Nc2ccccc2)cc1 | – | ? | – | – | – | 71µM
Cc1nc(NS(=O)(=O)c2ccccc2)sc1C(=O)NN | – | ? | – | – | – | –[12.7 µM]
Nc1nc(-c2cccs2)c(NC(=O)c2ccccc2)s1 | – | ? | – | – | ? | 7.94µM
C[C@H](NC(=O)OC(C)(C)C)c1nnc(SCC(=O)c2ccc(Cl)cc2)o1 | – | – | – | – | – | –
Cc1ccc(-c2[nH]nc3c2C(C)C(C#N)=C(N)O3)cc1 (stereo not given) | – | – | – | – | – | –
Cc1ccc(CNC(=O)C2CCCN(c3ncnc4onc(-c5ccc(F)cc5)c34)C2)cc1 (stereo not given) | – | – | · | · | – | –
O=C1Nc2ccccc2/C1=C/c1ccc([N+](=O)[O-])cc1 | – | – | – | · | – | –
COc1ccc(CNc2nc3ccccc3n2CCN2CCCCC2)c(OC)c1 | – | ? | ? | – | – | ?
Cc1ccc(O)c(CP(=O)(c2ccccc2)c2ccccc2)c1 | – | – | – | – | – | –
CC(/C=C/c1ccccc1)=N\Nc1ccccc1[N+](=O)[O-] | 4µM | 2.2µM | – | – | 10µM | 0.89µM
CC(C)(C)OC(=O)N[C@@H](Cc1ccccc1)c1nnc(S(=O)(=O)Cc2cccc(F)c2)o1 | – | – | 7.9µM | – | – | 35µM
CC(=O)Nc1ccc(OC(=O)c2ccccc2OC(C)=O)cc1 | · | · | – | · | · | –[12.7 µM]
SMILES | HP1b chromo inh | BAZ2B inh | Sfp PPTase inh | L3MBTL1 block | JMJD2A Tudor inh | G9a inh
CC12CCC(C(=O)N(CC(O)CN3CCN(Cc4ccccc4)CC3)C1=O)C2(C)C (stereo not given) | – | ? | – | – | – | –[12.7 µM]
Nc1ccc2nc(CCc3ccccc3)[nH]c2c1 | – | ? | ? | – | ? | 7.94µM
CCOc1cc(C(=O)Nc2ccc(S(=O)(=O)Nc3nnc(CC)s3)cc2)cc(OCC)c1OCC | – | – | – | · | 25.1µM | ?
NC(C(=O)O)C(O)C(=O)O (stereo not given) | · | · | – | · | · | ·
Cc1[nH]c2ccccc2c1/C=C/c1cc[n+](C)cc1 | – | 56µM | – | – | – | –[12.7 µM]
COc1cccc(OCCCn2ccnc2)c1 | – | – | – | – | – | ·
Cc1ccc(OCc2cc(=O)n3c(-c4ccccc4)csc3n2)cc1 | – | – | · | · | ? | –
Nc1nonc1-c1nc2ccccc2n1CC(=O)N/N=C/c1ccc(-c2ccccc2C(=O)O)o1 | – | 50.1µM | ? | – | –[11.4 µM] | 44.7µM
O=S(=O)(NCCc1cn(S(=O)(=O)c2ccccc2)c2ccccc12)c1ccccc1 | – | · | · | · | 50µM | ·
COc1ccccc1NC(=O)c1ccc(Cl)c(S(=O)(=O)NCc2ccco2)c1 | – | – | · | – | – | –[12.7 µM]
CC(=O)Nc1ccc(SCC(=O)NNC(=O)CN(C)S(=O)(=O)c2ccc(C)cc2)cc1 | – | – | · | – | – | 44.7µM
COc1ccc(C(=O)Nc2ccccc2-c2nc(-c3ccc(OC)cc3)no2)cc1 | – | – | · | · | – | –
Cc1cccc(/N=C/c2c(O)c3ccccc3oc2=O)n1 | – | – | – | · | – | –[12.7 µM]
CCCCNC(=O)Cn1c(SCc2cccc(F)c2)nc2ccncc21 | – | · | · | · | – | ·
CCOC(=O)c1cc2c(=O)n3ccccc3nc2n(CC2CCCO2)c1=NC(=O)c1cccc(C(F)(F)F)c1 (stereo not given) | – | – | · | · | – | –
N#Cc1ccc(S(=O)(=O)N2CCC(Oc3cccc(C(F)(F)F)c3)CC2)cc1 | – | – | · | · | – | –
O=C(CCc1ccc(O)c(O)c1)N/N=C/c1cc2c(cc1[N+](=O)[O-])OCO2 | ? | 45µM | 40µM | · | 40µM | 3.5µM
Cc1cc(C)nc(NC(=O)c2ccc(C)c([N+](=O)[O-])c2)n1 | – | – | – | – | – | –
CCc1ccccc1NC(=O)c1ccc2c(O)c(S(=O)(=O)c3ccc(OC)cc3)c(=O)[nH]c2c1 | – | – | – | · | 20µM | –
CN1CCN(CCC(=O)N/N=C/c2ccccn2)CC1 | – | ? | – | – | 7.9µM | 1.3µM
O=[N+]([O-])c1nn(-c2ccc(Cl)cc2)n(O)c1=NCc1cccnc1 | – | ? | – | – | ? | ?
COc1ccc2cc(/C=C/C(=O)c3ccco3)c(Cl)nc2c1 | · | – | – | · | · | 50.1µM
COC(=O)c1c(C)[nH]c(C(C)=O)c1C | – | ? | – | – | – | –
O=C(O)C1CCCCC1C(=O)Nc1ccc(S(=O)(=O)N2CCOCC2)cc1 (stereo not given) | – | · | · | · | 56µM | ·
Cc1ccc(S(=O)(=O)Nc2ccc(NC(=O)CN3CCCCC3)cc2)cc1 | – | – | – | · | – | ?
